Bioassay records: PubChem BioAssay, NMMLSC
RGS16-Gao = modulators of RGS16 binding to Galphao, primary screen, biochemical, human proteins, multiplexed bead flow cytometry. Regulator of G-protein signaling 16 (Homo sapiens) + Guanine nucleotide-binding protein …. bead-based flow cytometry RGS16-Galphao binding, fluorescence; actives lie on both sides. binding response (% of control), % at 10 µM. 220,000 compounds, 0.38% hits. AID 1441, 2008;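 also: Galphao activated by GDP with aluminum fluoride before binding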
Target sequence (O15492 whole entry, looked up): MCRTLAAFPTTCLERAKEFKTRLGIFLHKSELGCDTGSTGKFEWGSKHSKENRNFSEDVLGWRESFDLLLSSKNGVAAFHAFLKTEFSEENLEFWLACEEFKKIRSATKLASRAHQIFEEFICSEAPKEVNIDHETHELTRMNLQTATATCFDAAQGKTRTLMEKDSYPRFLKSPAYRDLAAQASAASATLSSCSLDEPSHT
Target sequence (P09471 whole entry, looked up): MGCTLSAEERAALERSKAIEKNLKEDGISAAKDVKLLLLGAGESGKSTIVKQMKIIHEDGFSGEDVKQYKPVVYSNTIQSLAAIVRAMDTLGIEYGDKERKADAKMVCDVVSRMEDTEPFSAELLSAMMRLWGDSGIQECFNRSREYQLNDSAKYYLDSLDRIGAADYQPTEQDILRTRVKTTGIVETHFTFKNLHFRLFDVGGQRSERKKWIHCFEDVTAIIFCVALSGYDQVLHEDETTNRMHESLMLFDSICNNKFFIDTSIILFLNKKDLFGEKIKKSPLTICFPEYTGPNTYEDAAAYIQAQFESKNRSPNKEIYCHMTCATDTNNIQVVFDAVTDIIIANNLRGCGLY
Avidin bead fluor = green autofluorescence of compounds with avidin beads – biophysical, 488/530 nm, flow cytometry, artefact control, profiling panel; 220,000 compounds, 0.38% hits; compound fluorescence 488/530 nm; hits give high values; fluorescence (KMESF) at 10 µM; in the data active = fluorescence above about 47
RGS4-Gao reg = modulators of RGS4 binding to Galphao, primary screen, biochemical, multiplexed bead flow cytometry; Guanine nucleotide-binding protein G(o) subunit alpha (Homo sapiens), P09471; actives lie on both sides; binding response (% of control), % at 10 µM; 220,000 compounds, 0.33% hits; in the data active = binding response below about 49% or above about 150%; inactive = in between;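 also: fluorescent Galphao activated with aluminum fluoride binding bead-coupled RGS4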
Target sequence (P09471 whole entry, looked up): as above
RGS8-Gao reg = RGS8-Galphao binding modulators, primary screen, biochemical, multiplexed bead flow cytometry. response (percent of control binding), % at 10 µM. Guanine nucleotide-binding protein G(o) subunit alpha (Homo sapiens), P09471. 220,000 compounds, 0.34% hits. actives lie on both sides; in the data active = response below about 60% or above about 140%; inactive = in between;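 also: Galphao activated as the GDP aluminium fluoride complex binding bead-coupled RGS8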
RGS7-Gao reg = RGS7-Galphao binding modulators, primary screen, biochemical, multiplexed bead flow cytometry; Guanine nucleotide-binding protein G(o) subunit alpha (Homo sapiens), P09471; actives lie on both sides; binding response (% of control), % at 10 µM; 220,000 compounds, 0.35% hits; AID 1439, 2008; in the data active = binding response below about 49% or above about 150%; inconclusive = no clear call, values can overlap the other calls; inactive = in between;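 also: fluorescent Galphao held in activated GDP-AlF4 state binding bead-coupled RGS7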
GSH bead fluor = compound fluorescence on glutathione beads, profiling panel, artefact control, biophysical, 488/530 nm, flow cytometry; 190,000 compounds, 0.25% hits; fluorescence (KMESF) at 10 µM; GSH beads flow cytometry, compound fluorescence 488/530 nm; hits give high values; in the data active = fluorescence above about 89;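 also: glutathione beads carrying GST-tagged Bcl family fusion proteins plus one bare bead set; values are compound well signal with DMSO vehicle wells as background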
RGS-Gao = modulators of RGS–Galpha-o binding, primary screen, biochemical, multiplexed beads, flow cytometry, RGS4/7/8/16/19 | shares compounds with RGS16-Gao | RGS4–Galpha-o binding response, % at 10 µM | multiplexed bead flow cytometry | 1,600 compounds, 99% hits;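 also: fluorescently labeled Galpha-o bound to GDP with aluminium fluoride binding biotinylated RGS beads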
Avidin counter = disruption of biotin probe capture by avidin, counter-screen for RGS protein interaction modulators, biochemical, flow cytometry, bead-based. streptavidin beads, fluorescein-biotin binding. shares compounds with RGS16-Gao. AID 1783, 2009. inhibition, % at 10 µM. 1,700 tested, under 10 active;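 active = inhibition above 50%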;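 also: median green fluorescence of gated singlet beads compared with DMSO control wells; 0% = DMSO wells and 100% = complete loss of bead fluorescence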
RGS8-Gao confirm = RGS8-Galphao binding modulators, confirmation, biochemical, multiplexed bead flow cytometry, single concentration | shares compounds with RGS16-Gao | bead-based flow cytometry RGS8-Galphao binding, fluorescence; actives lie on both sides | binding response (% of control), % at 10 µM | 1,700 compounds, 3% hits | AID 1836, 2009; in the data active = binding response below about 72% or above about 130%; inactive = in between;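 also: Galphao activated as GDP AlF4 complex before binding bead RGS8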
RGS7-Gao confirm = RGS7-Galphao binding modulators, confirmation, biochemical, multiplexed bead flow cytometry, single concentration; shares compounds with RGS16-Gao; bead-based flow cytometry RGS7-Galphao binding; actives lie on both sides; response (percent of control binding), % at 10 µM; 1,700 compounds, 7.8% hits; AID 1837, 2009; in the data active = response below about 75% or above about 130%; inactive = in between;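 also: fluorescent Galphao activated with GDP and aluminum fluoride binding bead-coupled RGS7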
RGS16-Gao conf = modulators of RGS16-Galphao protein binding, confirmation, biochemical, single concentration, multiplexed bead flow cytometry | shares compounds with RGS16-Gao | bead-based flow cytometry; actives lie on both sides | response (% of control binding), % at 10 µM | 1,700 compounds, 4% hits | AID 1838, 2009; in the data active = response below about 74% or above about 130%; inactive = in between;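 also: Galphao activated as the GDP aluminium fluoride complex binding bead-coupled RGS16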
RGS4-Gao confirm = modulators of RGS4-Galphao protein binding, confirmation, biochemical, single concentration, multiplexed bead flow cytometry | actives lie on both sides | 1,700 compounds, 4% hits | binding response (% of control), % at 10 µM | shares compounds with RGS16-Gao | AID 1840, 2009; in the data active = binding response below about 74% or above about 130%; inactive = in between
RGS19-Gao conf = regulators of RGS19-Galphao binding, confirmation, biochemical, single point, multiplexed bead flow cytometry; shares compounds with RGS16-Gao; bead-based flow cytometry RGS19-Galphao binding; actives lie on both sides; response (percent of control binding), % at 10 µM; 1,700 compounds, 5% hits; in the data active = response below about 50% or above about 160%; inactive = in between;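 also: 100% = no compound control and 0% = blank background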
Numbers without * were called inactive; i = inactive; ? = inconclusive; . = no result given; + = active, no number; [ ] = dose if it differs, or a comment. An excerpt weighted towards active compounds, which were near 1.2% of everything screened. Unless noted, no rule for the calls is given here.

SMILES | RGS16-Gao | Avidin bead fluor | RGS4-Gao reg | RGS8-Gao reg | RGS7-Gao reg | GSH bead fluor | Avidin counter | RGS8-Gao confirm | RGS7-Gao confirm | RGS16-Gao conf | RGS4-Gao confirm | RGS19-Gao conf | others
CCCCCn1c(CN(C)Cc2ccccc2)nc2c1c(=O)n(C)c(=O)n2C | 238*[activator] | 7 | 110 | 129 | 110 | 11 | -3 | 100 | 100 | 99 | 100 | 103 | RGS-Gao=110*
O=C(COC(=O)C1CC(O)CN1S(=O)(=O)c1ccc(Cl)cc1)c1cccc(Cl)c1 (stereo not given) | 98 | 12 | 99 | 99 | 100 | 22 | . | . | . | . | . | .
Cc1ccccc1-n1c(-c2ccncc2)n[nH]c1=S | 18* | 13 | 91 | 64 | 88 | 11 | 0 | 106 | 111 | 107 | 110 | 101 | RGS-Gao=91*
COc1cc(C(=O)NNC(=O)c2ccc(NC(C)=O)cc2)cc(OC)c1OC | 11* | 1 | 23* | 14* | 17* | 8 | -1 | 107 | 210*[activator] | 132*[activator] | 165*[activator] | 255*[activator]
CC(=O)c1ccc(NS(=O)(=O)c2c(C)cc(C)cc2C)cc1 | 116 | 11 | 95 | 104 | 93 | 14 | . | . | . | . | . | .
Cn1c(-c2cccc(Br)c2)cnc1NCc1cccnc1 | 106 | 14 | 104 | 104 | 97 | 28 | . | . | . | . | . | .
O=C(CCCn1c(=O)[nH]c2cc(Cl)ccc2c1=O)NCCCN1CCN(c2ccc(F)cc2)CC1 | 103 | 18 | 100 | 102 | 104 | 11 | . | . | . | . | . | .
COc1ccc(Cc2noc(CN(C)CCN3CCc4ccccc4C3)n2)cc1OC | 105 | 2 | 106 | 105 | 105 | 13 | . | . | . | . | . | .
O=C(Oc1cccc2cccnc12)c1ccco1 | 94 | 7 | 97 | 94 | 96 | 34 | . | . | . | . | . | .
CC(=O)CSc1nnc(CN2C(=O)CSc3ccc(C(F)(F)F)cc32)n1C | 99 | 4 | 103 | 99 | ? | . | . | . | . | . | . | .
O=C(Nc1cccc(F)c1)C1CCN(C(=O)c2ccc(Cl)cc2)CC1 | 18* | 2 | 74 | 70 | 83 | 7 | -2 | 100 | 98 | 98 | 98 | 108 | RGS-Gao=74*
CCCSc1nc(C)c(CC(=O)OCC)c(=O)[nH]1 | 99 | 8 | 98 | 102 | 104 | 48 | . | . | . | . | . | .
CC(Cc1ccccn1)NC(=O)CCc1nnc(C2CCCCC2)o1 (stereo not given) | 97 | 6 | 91 | 97 | 93 | 15 | . | . | . | . | . | .
Cc1ccc(OCC(=O)O/N=C(\N)Cc2ccc(Cl)cc2)cc1 | 98 | 27 | 99 | 102 | 96 | 24 | . | . | . | . | . | .
OCCN(Cc1ccccc1)Cc1cccc(C(F)(F)F)c1 | . | . | . | . | . | 46 | 1 | 98 | 90 | 96 | 94 | 70
C=C(C)c1cccc(C(C)(C)NC(=O)N2CCCCC2CC)c1 (stereo not given) | 404 | 7 | 142 | 172*[activator] | 124 | 8 | . | . | . | . | . | . | RGS-Gao=142*
NCCCCC(NC(=O)C1CCCN1C(=O)C1CSSCC(N)C(=O)NC(Cc2ccc(O)cc2)C(=O)NC(Cc2ccccc2)C(=O)NC(CCC(N)=O)C(=O)NC(CC(N)=O)C(=O)N1)C(=O)NCC(N)=O (stereo not given) | 103 | 6 | 104 | 105 | 104 | 18 | . | . | . | . | . | .
O=C(NCc1ccccc1Cl)c1ccc(-c2ccccc2)cc1 | 98 | 6 | 101 | 103 | 102 | 9 | . | . | . | . | . | .
Cc1cccc(C(=O)N2CCN(c3ccc(N4CCOCC4)nn3)CC2)c1 | 22* | 2 | 29* | 37* | ? | . | -1 | 111 | 118 | 112 | 115 | 107
COC(=O)c1ccccc1NC(=O)c1cnn2c(C)cc(C)nc12 | 108 | 12 | 102 | 102 | 101 | 24 | . | . | . | . | . | .
Cc1ccccc1OCCCC(=O)Nc1nncs1 | 104 | 16 | 103 | 102 | 100 | 18 | . | . | . | . | . | .
CCN(CC)S(=O)(=O)c1ccc(NC2CCCc3ccccc32)nc1 (stereo not given) | 101 | 35 | 101 | 102 | 100 | 25 | . | . | . | . | . | .
O=C1NC(CCc2ccccc2)C(=O)N1CCOc1cccc(Br)c1 (stereo not given) | 102 | 7 | 103 | 104 | 99 | 11 | . | . | . | . | . | .
O=C(Nc1ccc2c(c1)OCO2)N1CCN(c2cccc(C(F)(F)F)c2)CC1 | -243 | 0 | 47* | 72 | 68 | 32 | -1 | 98 | 96 | 97 | 98 | 105
O=C(Nc1ccc(Cl)c(Cl)c1)Nc1ccccc1O | 16* | 0 | 13* | 39* | ? | . | -1 | 94 | 70* | 87 | 85 | 66
Cc1cc(C(=O)Nc2nc3c(C)cccc3s2)c(C)o1 | 17* | 9 | 72 | 68 | 79 | 16 | -1 | 101 | 102 | 102 | 104 | 96 | RGS-Gao=72*
CCc1nc(SCC(=O)c2ccccc2)c2ccccc2n1 | 100 | 9 | 100 | 102 | 100 | 12 | . | . | . | . | . | .
